# Sampled rows, rich in hits. Any-hit rate of the full collection: about 2.4%.
# FEN1 inh – blocks human flap endonuclease 1; P39748; Recombinant FEN1 flap cleavage, fluorescence, 15 min; Potency, µM (series often up to 114 µM), without a hit: at the top dose activity change, negative = inhibition, hits mostly inhibitors; 390,000 compounds, 0.35% hits; note: % is set by controls: 0 for no effect and ±100 for the full control effect; nearly all actives have a fitted effect of over 65% in size
#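 Steps: FEN1 (10 nM) dispensed; compound added by pin tool; 15 min at room temperature; substrate added to 50 nM final; reads at 0 min and 15 min; data normalized and fitted (four-parameter Hill).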
# Pol iota inh – DNA polymerase iota (human) inhibition; Q9UNA4; Pol iota fluorescent replication assay, 10 min; Potency, µM (titrated, usually from 115 µM), inactives show top-dose activity, negative = inhibition, usual class: inhibitors; 390,000 compounds, 1% hits; AID 588590
# Target sequence (Q9UNA4 whole entry, looked up): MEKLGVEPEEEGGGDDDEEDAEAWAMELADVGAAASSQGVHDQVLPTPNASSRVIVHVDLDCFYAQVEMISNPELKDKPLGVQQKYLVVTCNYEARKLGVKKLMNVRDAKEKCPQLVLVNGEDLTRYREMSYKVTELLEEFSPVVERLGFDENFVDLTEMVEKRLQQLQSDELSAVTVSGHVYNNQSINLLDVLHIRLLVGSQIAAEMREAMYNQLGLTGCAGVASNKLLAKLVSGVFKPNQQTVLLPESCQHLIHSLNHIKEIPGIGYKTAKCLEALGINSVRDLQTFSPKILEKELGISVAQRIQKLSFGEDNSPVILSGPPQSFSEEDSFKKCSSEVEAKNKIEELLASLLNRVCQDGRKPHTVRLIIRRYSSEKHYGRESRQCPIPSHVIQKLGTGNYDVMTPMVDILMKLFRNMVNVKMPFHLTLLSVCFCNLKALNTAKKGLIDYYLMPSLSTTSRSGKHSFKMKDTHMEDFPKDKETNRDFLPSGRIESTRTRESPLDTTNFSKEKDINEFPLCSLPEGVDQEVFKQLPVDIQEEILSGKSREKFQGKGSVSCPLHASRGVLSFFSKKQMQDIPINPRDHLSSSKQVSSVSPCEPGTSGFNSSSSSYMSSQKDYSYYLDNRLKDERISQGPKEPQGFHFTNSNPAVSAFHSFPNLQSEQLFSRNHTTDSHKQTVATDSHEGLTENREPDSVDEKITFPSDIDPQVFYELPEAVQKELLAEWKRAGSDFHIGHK
#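 Fluorescent replication assay read twice, at 0 min and 10 min after adding 50 nM (final) substrate. Enzyme (10 nM) and compounds were first incubated 15 min at room temperature; enzyme-free buffer wells were negative controls.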
# Pol beta inh – DNA polymerase beta (human) inhibition; P06746; Pol beta primer extension/strand displacement, fluorescence kinetic; 340,000 compounds, 1.3% hits; Potency, µM (titrated, usually from 114 µM), for the others: top-dose activity change, negative = inhibition, hits mostly inhibitors; note: % is set by controls: 0 for no effect and ±100 for the full control effect
#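 Values derive from four-parameter Hill fits of normalized kinetic data: reads at 0 and 10 min following addition of 50 nM substrate to 10 nM Pol beta preincubated 15 min with compound.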
# WRN inhibitor – blocks human WRN helicase | WRN helicase unwinding, fluorescent forked duplex, kinetic | Potency, µM (series often up to 114 µM), without a hit: at the top dose activity change, negative = inhibition, hits mostly inhibitors | 360,000 compounds, 0.46% hits | AID 651768; note: % is set by controls: 0 for no effect and ±100 for the full control effect; nearly all actives have a fitted effect of over 55% in size
#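 Kinetic red-fluorescence monitoring (525/598 nm) tracks WRN helicase activity after 100 nM fluorophore-quencher forked duplex and 2 mM ATP are added to 20 nM enzyme pretreated 15 min at room temperature with compound.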
# Pol kappa inh-1 – inhibitors of human DNA polymerase kappa; Potency, µM (doses to about 107 µM), for the others: top-dose activity, negative = inhibition, most hits filed as inhibitors; purified Pol kappa, fluorescent DNA synthesis assay, 10 min; Q9UBT6; 400,000 compounds, 0.53% hits; AID 588579; note: % is set by controls: 0 for no effect and ±100 for the full control effect
#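 10 nM Pol kappa was preincubated with compounds for 15 min at room temperature. Reaction started with 50 nM (final) substrate. Fluorescence read kinetically at 0 and 10 min.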
# Pol eta inh-1 – blocks human DNA polymerase eta activity. AID 588591. 390,000 compounds, 1.2% hits. recombinant Pol eta, fluorescent DNA replication assay. Potency, µM (highest dose often 114 µM), inactives show at the top dose activity change, negative = inhibition, most hits filed as inhibitors; note: % is set by controls: 0 for no effect and ±100 for the full control effect
#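 Pol eta at 10 nM preincubated with compounds 15 min at room temperature; reaction started with fluorescent substrate (50 nM final) and read kinetically at 0 and 10 min.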
# Pol kappa inh-2 – Pol kappa (human) inhibition, cherry-pick confirmation. purified Pol-kappa, fluorescent strand-displacement substrate. Potency, µM, usual class: inhibitors. shares compounds with Pol eta inh-1. 920 compounds, 76% hits
# Pol eta inh-2 – confirmation of human DNA polymerase eta inhibitors; shares compounds with Pol eta inh-1; Pol eta primer extension, TAMRA/BHQ fluorescence, 10 min; Potency, µM, usual class: inhibitors; 2,600 compounds, 64% hits; AID 720502
# * = called active by the depositor; ? = inconclusive; . = no result shown; [ ] = remark or other dose. Calls come from the whole dose curve; as a rule, active = well fitted curve in the direction sought with a large enough effect; inconclusive = small, poorly fitted or top-dose-only effect, or another doubt; inactive = no such curve, though single readings can be large; an effect the other way counts as inactive or inconclusive. Potency is the fitted concentration of half-maximal effect.
SMILES,FEN1 inh,Pol iota inh,Pol beta inh,WRN inhibitor,Pol kappa inh-1,Pol eta inh-1,Pol eta inh-2,others
COc1cc(/C=N/NC(=O)C(Cc2c[nH]c3ccccc23)NC(=O)OCc2ccccc2)cc([N+](=O)[O-])c1O (centres undefined),-16.3%,?,50.1µM*,?,?,20µM*,?,
NC(=O)c1cc([N+](=O)[O-])ccc1NCCc1ccccc1,11.2%,28.1%,14.6%,-11.4%,-4.7%,-7.2%,.,
Cc1ccoc1C(=O)NCc1occc1C(=O)O,1.2%,?,-26.5%,-30.5%[57.1 µM],?,6.31µM*,30.1*,
CNc1ccccc1,-7.3%,-6.3%,.,5.7%,-3.3%,-13.5%,.,
COC(=O)CCC(=O)OC1(C)C(=O)C2=CN(CC(C)C)C(c3ccc(OC)cc3)=CC2=C(Br)C1=O (centres undefined),.,.,5.5%,.,.,.,.,
Cc1c(Cl)cnc(NC(=O)COC(=O)[C@@H](NC(=O)c2ccco2)C(C)C)c1Cl,-19.7%,?,.,-8.4%[11.6 µM],-17.4%,50.1µM*,?,Pol kappa inh-2=?
CCOCCCN(Cc1ccco1)S(=O)(=O)c1cc2c(cc1Cl)NC(=O)CO2,-18.7%,?,?,.,0.8%[60.1 µM],79.4µM*,?,Pol kappa inh-2=?
Cc1ccc(NC(=O)CN2CCN(C3CCCCC3)C(=O)C2=O)cc1,-1.4%,0.6%,26.5%,.,-4.8%[60.1 µM],-3.4%,.,
O=C(Oc1ccccc1F)c1ccc2c(=O)n3c(nc2c1)CCC3,-19.4%,?,.,-17.1%,-27.8%,?,67.5*,
COc1ccc(-c2nc3sc(CCNC(=O)c4ccco4)c(C)n3n2)cc1,-0.7%,-0.1%,1.2%,.,-3.7%[60.1 µM],-17.1%,.,
Cc1ccc(NC(=O)Nc2ccc3c(c2)CCC3)cc1,-5.8%,-16.9%,?,5.7%,-15.7%,1.2%,.,
CCc1ccccc1NC(=O)Cn1nnc(C(=O)NCc2cccs2)c1N,-7.0%,?,?,-18.1%,-12.6%,?,.,
Cc1ccc(S(=O)(=O)Nc2ccccc2C(=O)Nc2nc(-c3ccc(F)cc3)cs2)cc1,0.0%,?,8.9%,?,?,89.1µM*,?,
Cc1ccccc1OCc1cc(=O)n2c(-c3ccccc3)csc2n1,-12.7%,12.2%,24.8%,.,-9.4%,-4.6%,.,
CC(C)CCN(Cc1ccco1)C(=O)Cn1ncc2c([nH]c3ccccc32)c1=O,15.8%,-5.2%,6.3%,.,-10.3%,-8.6%,.,
COc1ccccc1/C=C1\S/C(=N/NC(=O)c2cccc(Br)c2)NC1=O,-20.8%,6.0%,-27.3%,?,-21.6%,39.8µM*,?,
COc1ccc(C2=NN(c3nc(-c4ccccc4)c(CC(=O)O)s3)C(c3ccco3)C2)cc1 (centres undefined),6.2%,?,22.4µM*,?,?,28.2µM*,?,Pol kappa inh-2=15*
O=C(Nc1cccnc1)c1cccc(-c2cc3ccccc3oc2=O)c1,-2.9%,40.1%,?,1.9%,-7.4%,-12.2%,.,
O=C(Cn1cnc2c(cnn2-c2ccc(F)cc2)c1=O)NCc1ccco1,6.6%,9.7%,27.2%,-1.5%,-2.7%,-15.3%,.,
COC(=O)c1cccnc1-n1c(=O)c2cccnc2n(CC(=O)Nc2ccccc2F)c1=O,16.5%,1.4%,24.1%,.,-7.3%,-8.6%,.,
Cc1ccc(-c2cc(C(=O)Nc3cccnc3)c3ccccc3n2)o1,-22.0%,?,?,?,-15.1%[60.1 µM],44.7µM*,?,
Cc1cc(=O)n2c(C(=O)Nc3ccc(C)c(Cl)c3)c(C(=O)Nc3ccccc3)sc2n1,-18.2%,0.6%,3.5%,.,2.8%,-9.9%,.,
O=C(NCc1ccccc1Cl)C1CCN(C(=O)N2CCOc3ccccc32)CC1,-2.5%,21.9%,2.0%,.,2.1%,-15.5%,.,
